DAX1 inh-1: DAX1 (NR0B1) inhibition, primary screen; hit rate 1.1% among 370,000; inhibition, % at 6.8 µM; HEK293T StAR-luciferase reporter, SF-1/DAX-1 repression relief;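 active = inhibition above the mean over all tested compounds plus 3 SD, cut at about 3.6% in these data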;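 also: 0% = DAX-1 cells with DMSO and 100% = cells lacking DAX-1 with DMSO; higher inhibition means more luminescence from relief of DAX-1 repression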
ssDAF-12 act: activators of S. stercoralis DAF-12 nuclear receptor | activation, % at 6.8 µM | HEK293 ssDAF-12/GRIP1 lit1-tk-luc reporter, luminescence; % of 3 µM dafachronic acid response | hit rate 1% among 370,000 | AID 652126;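 active = activation above the mean over all tested compounds plus 3 SD, cut at about 0.9% in these data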;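 also: 0% = DMSO-only wells and 100% = 3 µM delta7-dafachronic acid wells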
hgDAF12 agonist: hgDAF-12 agonism, primary luciferase screen. activation, % at 6.8 µM. hit rate 1.8% among 370,000. HEK293 GAL4-hgDAF12 UAS-luciferase reporter, agonist luminescence; normalized to butyrate control;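 active = activation above a cutoff set at the mean of all screened compounds plus 3 SD, cut at about 10% in these data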;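 also: 0% = DMSO wells and 100% = sodium butyrate wells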
hcDAF12 agonist: activates DAF-12 receptor from parasite H. contortus. HEK293 hcDAF-12 lit1-tk-luc reporter, luminescence; 0% DMSO, 100% Δ7-dafachronic acid. activation, % at 6.8 µM. hit rate 1.4% among 370,000;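 active = activation above the mean of all tested compounds plus 3 SD, cut at about 5.5% in these data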;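 also: 100% = response to 3 µM Δ7-dafachronic acid high control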
DAX1 inh-2: NR0B1 (DAX1) inhibition. P51843. AID 504766. hit rate 0.99% among 340,000. inhibition, % at 6.75 µM. HEK293 Gal4-DAX1 luciferase reporter, luminescence;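 active = inhibition above the mean over all tested compounds plus 3 SD, cut at about 4.2% in these data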;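 also: 0% = DAX1-transfected cells with DMSO and 100% = empty-vector control cells with DMSO; inhibition shows as a rise in luminescence from relieved DAX1 repression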
hgDAF12 ag: hgDAF-12 agonism, confirmation assay | shares compounds with hgDAF12 agonist | HEK293 GAL4-hgDAF12 luciferase reporter, agonist mode; percent of butyrate response | activation, % at 6.8 µM | hit rate 80% among 3,300 | AID 743050;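 active = mean activation over triplicate wells above the hit cutoff derived from the earlier primary screen, cut at about 11% in these data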;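 also: 0% = DMSO low control and 100% = 2 mM sodium butyrate high control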
LXRb DAF12 ctr: counter-screen for DAF-12 agonists: agonists of human LXR-beta | shares compounds with hgDAF12 agonist | 3,300 tested, under 10 active | HEK293 Gal4-LXR luciferase reporter, 24 h | activation, % at 6.8 µM;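 active = mean activation of the triplicate above a set limit carried over from the primary screen, none filed active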
Target sequence (P55055 whole entry, looked up, the tested form may be a part): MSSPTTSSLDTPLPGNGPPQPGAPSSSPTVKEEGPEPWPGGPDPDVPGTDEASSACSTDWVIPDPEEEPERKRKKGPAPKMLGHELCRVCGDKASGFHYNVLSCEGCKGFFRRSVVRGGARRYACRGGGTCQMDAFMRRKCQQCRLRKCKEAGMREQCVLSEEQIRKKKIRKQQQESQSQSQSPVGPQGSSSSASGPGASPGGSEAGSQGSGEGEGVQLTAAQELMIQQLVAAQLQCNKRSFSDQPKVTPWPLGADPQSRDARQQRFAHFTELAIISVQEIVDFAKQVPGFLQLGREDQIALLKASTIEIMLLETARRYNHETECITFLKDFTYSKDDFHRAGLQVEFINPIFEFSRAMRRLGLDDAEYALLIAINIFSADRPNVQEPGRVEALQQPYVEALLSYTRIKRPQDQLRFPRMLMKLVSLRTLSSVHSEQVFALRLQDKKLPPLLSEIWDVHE
* = called active by the depositor. An excerpt weighted towards active compounds, which were near 4.1% of everything screened.

How did COC(=O)[C@]1(CNC(=O)c2cc(F)ccc2F)CC(=O)N(C)[C@@H]1c1ccccc1 do in these assays?
DAX1 inh-1: 0; ssDAF-12 act: -1; hgDAF12 agonist: -1; hcDAF12 agonist: 0

What do the screens show for `O=C(/C=C/c1cn(CC(O)CN2CCCCC2)c2ccccc12)c1ccccc1` (stereo not given)?
DAX1 inh-1: 0; ssDAF-12 act: -1; hgDAF12 agonist: 2; hcDAF12 agonist: 4; DAX1 inh-2: -2

How did O=C(Nc1ccc2c(c1)C(=O)NC2=O)c1ccc2ncsc2c1 do in these assays?
DAX1 inh-1: 1; ssDAF-12 act: -1; hgDAF12 agonist: 6; hcDAF12 agonist: 0; DAX1 inh-2: -1

How did Oc1cccc(/C=N\Nc2nncc(-c3ccccc3)n2)c1 do in these assays?
DAX1 inh-1: 1; ssDAF-12 act: 0; hgDAF12 agonist: 16*; hcDAF12 agonist: 3; DAX1 inh-2: 1; hgDAF12 ag: 12*; LXRb DAF12 ctr: 1

Results for C/C(=N\Nc1nncc2ccccc12)c1cccc(OC(F)F)c1 ?
DAX1 inh-1: 2; ssDAF-12 act: 1; hgDAF12 agonist: 18*; hcDAF12 agonist: 6.1*; DAX1 inh-2: -2; hgDAF12 ag: 20*; LXRb DAF12 ctr: 1

How did CN(Cc1ccccc1)C(=O)OCc1cn(Cc2ccc(F)cc2)nn1 do in these assays?
DAX1 inh-1: 0; ssDAF-12 act: -1; hgDAF12 agonist: 0; hcDAF12 agonist: -2

How did Clc1cccc(CNc2ccn3nc(-c4cccc(Cl)c4)cc3n2)c1 do in these assays?
DAX1 inh-1: 1; ssDAF-12 act: 0; hgDAF12 agonist: 13*; hcDAF12 agonist: 3; hgDAF12 ag: 9; LXRb DAF12 ctr: 0

Results for Cc1ccc(CN2CCCCC(NC(=O)c3ccc(Br)cc3)C2=O)cc1 (stereo not given) ?
DAX1 inh-1: -1; ssDAF-12 act: -2; hgDAF12 agonist: 2; hcDAF12 agonist: -3

What do the screens show for `COc1ccc(S[C@]2(C(=O)N3CCN(c4ncccn4)CC3)CC(=O)N(C(=O)Nc3ccc(C)c(Cl)c3)[C@@H]2c2ccc(OC)cc2)cc1`?
DAX1 inh-1: 0; ssDAF-12 act: -1; hgDAF12 agonist: 1; hcDAF12 agonist: -1

How did CC(=O)c1cccc(Nc2nc(-c3cccnc3)cs2)c1 do in these assays?
DAX1 inh-1: 1; ssDAF-12 act: 0; hgDAF12 agonist: 8; hcDAF12 agonist: 0; DAX1 inh-2: 1

How did COc1ccc2nc(-n3c(O)c(C4=c5ccccc5=NC4=O)[nH]c3=S)sc2c1 do in these assays?
DAX1 inh-1: 1; ssDAF-12 act: 0; hgDAF12 agonist: 2; hcDAF12 agonist: 1; DAX1 inh-2: -2

How did CC(C)(C)C(=O)NC(=S)Nc1cccc(C(=O)O)c1 do in these assays?
DAX1 inh-1: 4.3*; ssDAF-12 act: -1; hgDAF12 agonist: 14*; hcDAF12 agonist: 4; DAX1 inh-2: 1; hgDAF12 ag: 13*; LXRb DAF12 ctr: 0

What do the screens show for `CCn1ncc(C(=O)Nc2cccc(Cl)c2)c1C`?
DAX1 inh-1: 3; ssDAF-12 act: 0.9*; hgDAF12 agonist: 18*; hcDAF12 agonist: 5; DAX1 inh-2: 3; hgDAF12 ag: 12*; LXRb DAF12 ctr: 0

How did Cc1ccc(C(=O)N2O[C@]34C=C[C@]25C[C@@H](O)CC[C@]5(C)C3CC[C@]2(C)[C@@H]([C@H](C)/C=C/[C@H](C)C(C)C)CC[C@H]24)cc1 (stereo not given in full) do in these assays?
DAX1 inh-1: 0; ssDAF-12 act: -1; hgDAF12 agonist: 7; hcDAF12 agonist: 0

What do the screens show for `CCCCCCCCN1C(=O)[C@@H](CC(=O)NCc2ccccc2)C[C@@]2(C(=O)OC)C1=C[C@H](COCc1ccccc1)O[C@@H]2C`?
DAX1 inh-1: -1; ssDAF-12 act: -1; hgDAF12 agonist: 3; hcDAF12 agonist: -2

What do the screens show for `O=C(OCC#CCSc1nnc(-c2cccc3ccccc23)o1)c1ccc(C(F)(F)F)cc1`?
ssDAF-12 act: -1; hgDAF12 agonist: -3; hcDAF12 agonist: -2

Results for Cc1noc(C)c1S(=O)(=O)N1CCCc2nc(-c3ccc(F)cc3)ccc21 ?
DAX1 inh-1: -3; ssDAF-12 act: -2; hgDAF12 agonist: -4; hcDAF12 agonist: -3

Bioassay records from PubChem.
